Results with a measured potency or affinity are listed apart.
Tests used:
Staphylococcus aureus = conditions: Concentration 20 uM; ASSAY_TEST Inhibition of Bacterial Growth; detection method Absorption (OD600); MEDIA CAMHB; plate type 384well; NBS; CORNING #3640; time 18 hr
Escherichia coli = conditions: Concentration 20 uM; ASSAY_TEST Inhibition of Bacterial Growth; detection method Absorption (OD600); MEDIA CAMHB; plate type 384well; NBS; CORNING #3640; time 18 hr

Compound	Inhibition (Staphylococcus aureus)	Inhibition (Escherichia coli)
CC(C)NCC(O)COc1ccc(CC(N)=O)cc1 (configuration not stated) [ATENOLOL]	9.69%	2.4%
O=C(O)COCCN1CCN(C(c2ccccc2)c2ccc(Cl)cc2)CC1 (configuration not stated) [CETIRIZINE]	14.64%	-0.91%
CC1(C)S[C@@H]2[C@H](NC(=O)[C@H](N)c3ccc(O)cc3)C(=O)N2[C@H]1C(=O)O [AMOXICILLIN]	15.09%	7.14%
COc1ccc2c(c1)c(CC(=O)O)c(C)n2C(=O)c1ccc(Cl)cc1.O	8.16%	7.22%
C[n+]1ccccc1/C=N/O.[Cl-] [PRALIDOXIME CHLORIDE]	12.69%	4.53%
CN(C)CC[C@@H](c1ccc(Br)cc1)c1ccccn1.O=C(O)/C=C\C(=O)O [DEXBROMPHENIRAMINE MALEATE]	4.45%	5.01%
CC(C)NCC(O)c1ccc(NS(C)(=O)=O)cc1.Cl (configuration not stated) [SOTALOL HYDROCHLORIDE]	-25.28%	5.97%
C[C@]12CC[C@@H]3c4ccc(OS(=O)(=O)[O-])cc4CC[C@H]3[C@@H]1CCC2=O.[Na+] [ESTRONE SODIUM SULFATE]	8.52%	6.3%
CN(C)CCOC(C)(c1ccccc1)c1ccccn1.O=C(O)CCC(=O)O (configuration not stated) [DOXYLAMINE SUCCINATE]	2.51%	3.89%
O=C(CCNNC(=O)c1ccncc1)NCc1ccccc1 [NIALAMIDE]	16.28%	8.37%
O=C(O)c1cc2ccccc2c(Cc2c(O)c(C(=O)O)cc3ccccc23)c1O.OCCOCCN1CCN(C(c2ccccc2)c2ccc(Cl)cc2)CC1 [HYDROXYZINE PAMOATE]	11.96%	0.33%
